Reference: PubChem BioAssay (NCI)
Compounds without any hit were thinned out: in the full panel of roughly 83,000, 20% have a hit.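 Note: values are percent growth. 100 is the growth of untreated cells, values between 100 and 0 indicate rising inhibition; between -100 and 0 indicates cell death.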 Calls of active or inactive are those of the source. How the source made its calls: active means growth percent below 10; inactive means the rest.

How the values were obtained:
Assay in all cases: NCI-60 one-dose screen, 48 h (100 = growth as untreated, 0 = no growth, -100 = all killed)
Details in all cases: 10 µM unless noted
SK-MEL-2 melanoma = system: SK-MEL-2 melanoma
EKVX NSCLC = system: EKVX NSCLC
SN12C renal = system: SN12C renal
UO-31 renal = system: UO-31 renal
TK-10 renal = system: TK-10 renal
ACHN renal = system: ACHN renal
CAKI-1 renal = system: CAKI-1 renal
A498 renal = system: A498 renal
CCRF-CEM leukemia = system: CCRF-CEM leukemia
MOLT-4 leukemia = system: MOLT-4 leukemia
SR leukemia = system: SR leukemia
RPMI-8226 leukemia = system: RPMI-8226 leukemia
OVCAR-5 ovarian = system: OVCAR-5 ovarian
OVCAR-4 ovarian = system: OVCAR-4 ovarian
SK-OV-3 ovarian = system: SK-OV-3 ovarian
IGROV1 ovarian = system: IGROV1 ovarian
OVCAR-3 ovarian = system: OVCAR-3 ovarian
HS 578T breast = system: HS 578T breast
NCI/ADR-RES ovarian = system: NCI/ADR-RES ovarian
OVCAR-8 ovarian = system: OVCAR-8 ovarian

Measured: growth

COc1ccc2c(c1OC)OCC(CN(C)C)C2=O (stereo unspecified)
active: UO-31 renal -72.5% | RPMI-8226 leukemia -40.8% | OVCAR-4 ovarian -50.8%
inactive: SK-MEL-2 melanoma 112% | EKVX NSCLC 99.4% | SN12C renal 98.5% | TK-10 renal 90.7% | ACHN renal 54.2% | CAKI-1 renal 94.4% | A498 renal 104% | CCRF-CEM leukemia 60% | MOLT-4 leukemia 61.1% | SR leukemia 78.2% | OVCAR-5 ovarian 92.9% | SK-OV-3 ovarian 108% | IGROV1 ovarian 93.3% | OVCAR-3 ovarian 92.4% | HS 578T breast 106% | NCI/ADR-RES ovarian 106%

COc1cccc2c1C(=O)c1c(O)c3c(c(O)c1C2=O)C[C@@](O)(C(=O)CO)C[C@@H]3OC1CC(OC(C)=O)C(OC(C)=O)C(C)O1 (stereo partly specified)
active: SK-MEL-2 melanoma -0.534% | SN12C renal -6.25% | UO-31 renal -38.2% | TK-10 renal -36.3% | ACHN renal -92.2% | CAKI-1 renal -40.5% | A498 renal -19.1% | CCRF-CEM leukemia -48.6% | MOLT-4 leukemia -53.2% | RPMI-8226 leukemia -43.5% | OVCAR-8 ovarian 0.76% | OVCAR-5 ovarian 1.32% | OVCAR-4 ovarian -4.7% | SK-OV-3 ovarian -10.4% | OVCAR-3 ovarian -41.2% | HS 578T breast -10.9% | NCI/ADR-RES ovarian 2.46%
inactive: EKVX NSCLC 30.5%

CCc1oc2ccccc2c1C(=O)c1cc(Br)c(O)c(Br)c1
inactive: SK-MEL-2 melanoma 59.6% | EKVX NSCLC 73.6% | SN12C renal 78.4% | UO-31 renal 84.3% | TK-10 renal 125% | ACHN renal 84.2% | CAKI-1 renal 63.6% | A498 renal 67.2% | CCRF-CEM leukemia 41.8% | MOLT-4 leukemia 83.9% | RPMI-8226 leukemia 34.7% | OVCAR-8 ovarian 79.2% | OVCAR-5 ovarian 124% | OVCAR-4 ovarian 67% | SK-OV-3 ovarian 95.8% | IGROV1 ovarian 72.2% | OVCAR-3 ovarian 58.2% | NCI/ADR-RES ovarian 44.1%

CCC1C[N+]2=C(c3cc(OC)c(OC)cc3CC2)c2c1cc1n2CCc2cc(OC)c(OC)cc2-1 (stereo unspecified)
active: SK-MEL-2 melanoma -1.15%
inactive: EKVX NSCLC 57.9% | SN12C renal 32.7% | UO-31 renal 90.3% | TK-10 renal 82.9% | ACHN renal 96.9% | CAKI-1 renal 87% | A498 renal 75% | CCRF-CEM leukemia 52.1% | MOLT-4 leukemia 41.5% | RPMI-8226 leukemia 11.6% | OVCAR-8 ovarian 32.4% | OVCAR-5 ovarian 79.7% | OVCAR-4 ovarian 14.7% | SK-OV-3 ovarian 94.9% | HS 578T breast 42.4% | NCI/ADR-RES ovarian 101%

Cc1cc(C(=O)c2ccc(Cl)cc2)ccc1O
inactive: SK-MEL-2 melanoma 125% | EKVX NSCLC 81% | SN12C renal 89.3% | UO-31 renal 84.7% | TK-10 renal 87% | ACHN renal 87.3% | CAKI-1 renal 90.5% | A498 renal 76.1% | CCRF-CEM leukemia 96.9% | MOLT-4 leukemia 102% | RPMI-8226 leukemia 73.3% | OVCAR-8 ovarian 85.9% | OVCAR-5 ovarian 99% | OVCAR-4 ovarian 79.2% | SK-OV-3 ovarian 110% | IGROV1 ovarian 117% | OVCAR-3 ovarian 98.8% | HS 578T breast 116% | NCI/ADR-RES ovarian 92.2%

CN1CCC(CN2c3ccccc3Sc3ccccc32)C1 (stereo unspecified)
inactive: SK-MEL-2 melanoma 114% | EKVX NSCLC 107% | SN12C renal 97.1% | UO-31 renal 60.2% | TK-10 renal 92% | ACHN renal 86.1% | CAKI-1 renal 79.4% | A498 renal 109% | CCRF-CEM leukemia 72.7% | MOLT-4 leukemia 79.1% | SR leukemia 79.2% | RPMI-8226 leukemia 78.7% | OVCAR-5 ovarian 84.1% | OVCAR-4 ovarian 94.4% | SK-OV-3 ovarian 109% | OVCAR-3 ovarian 88.8% | HS 578T breast 86.1% | NCI/ADR-RES ovarian 85.8%

C/C=C/c1cc2c(c(=O)o1)C(=O)[C@@H](O)[C@H](C)O2
inactive: SK-MEL-2 melanoma 72.9% | EKVX NSCLC 95% | SN12C renal 97.6% | ACHN renal 26.3% | CAKI-1 renal 43.3% | A498 renal 125% | MOLT-4 leukemia 43.6% | SR leukemia 11.9% | OVCAR-5 ovarian 87.5% | SK-OV-3 ovarian 109% | OVCAR-3 ovarian 47.5% | HS 578T breast 93.4% | NCI/ADR-RES ovarian 86%
active: UO-31 renal 0.0978% | TK-10 renal 5.77% | CCRF-CEM leukemia -17.5% | RPMI-8226 leukemia -45.7% | OVCAR-4 ovarian -12.6% | IGROV1 ovarian -46.9%

CN1CSC(=S)N(Cc2ccccc2)C1
inactive: SK-MEL-2 melanoma 73.3% | EKVX NSCLC 118% | SN12C renal 99.9% | UO-31 renal 69.5% | TK-10 renal 28.6% | ACHN renal 102% | CAKI-1 renal 80% | A498 renal 145% | CCRF-CEM leukemia 59.3% | MOLT-4 leukemia 64.5% | RPMI-8226 leukemia 31.4% | OVCAR-8 ovarian 97.8% | OVCAR-5 ovarian 103% | OVCAR-4 ovarian 112% | SK-OV-3 ovarian 114% | IGROV1 ovarian 92.9% | OVCAR-3 ovarian 65% | HS 578T breast 108% | NCI/ADR-RES ovarian 102%

CN=C(N)N/N=C(\C)c1ccc2c(c1)Cc1ccccc1-2
inactive: IGROV1 ovarian 20.5%
active: SK-MEL-2 melanoma -51.8% | EKVX NSCLC 1.95% | SN12C renal -40.5% | UO-31 renal -87.9% | TK-10 renal -75% | ACHN renal -92.1% | CAKI-1 renal -53.9% | A498 renal -8.05% | CCRF-CEM leukemia -35.2% | MOLT-4 leukemia -63% | SR leukemia -62.4% | RPMI-8226 leukemia -20.7% | OVCAR-8 ovarian -66.9% | OVCAR-5 ovarian -69.1% | SK-OV-3 ovarian -74.8% | OVCAR-3 ovarian -88.1% | HS 578T breast -19.1% | NCI/ADR-RES ovarian -29.7%

CCN(CC)CC(O)CNc1ccc(NCC2CO2)c2c1C(=O)c1ccccc1C2=O (stereo unspecified)
inactive: EKVX NSCLC 23.5% | A498 renal 81.6% | SK-OV-3 ovarian 22.5%
active: SK-MEL-2 melanoma -46.5% | SN12C renal -15.9% | UO-31 renal -40.6% | TK-10 renal -27% | ACHN renal -55.1% | CAKI-1 renal -32% | CCRF-CEM leukemia -29.9% | MOLT-4 leukemia -23.1% | SR leukemia -4.42% | RPMI-8226 leukemia -40.8% | OVCAR-5 ovarian -4.14% | IGROV1 ovarian -59.1% | OVCAR-3 ovarian -1.52% | HS 578T breast -40.4% | NCI/ADR-RES ovarian -1.62%

COc1cc(/C=C/C(=O)CC(=O)/C=C/c2ccc(O)c(OC)c2)ccc1O
active: CCRF-CEM leukemia 5.28% | SR leukemia -5.89% | RPMI-8226 leukemia -30.3%
inactive: SK-MEL-2 melanoma 81.1% | EKVX NSCLC 67.6% | SN12C renal 79% | UO-31 renal 13% | TK-10 renal 69.7% | ACHN renal 72.9% | CAKI-1 renal 64.3% | A498 renal 101% | MOLT-4 leukemia 31.4% | OVCAR-5 ovarian 61.1% | OVCAR-4 ovarian 65.8% | SK-OV-3 ovarian 75.3% | OVCAR-3 ovarian 37.3% | HS 578T breast 55.6% | NCI/ADR-RES ovarian 37.2%

Fc1ccc(NCCS)cc1
inactive: SK-MEL-2 melanoma 102% | EKVX NSCLC 101% | SN12C renal 97.9% | UO-31 renal 84.7% | TK-10 renal 106% | ACHN renal 105% | CAKI-1 renal 110% | A498 renal 101% | CCRF-CEM leukemia 96.6% | MOLT-4 leukemia 95.3% | SR leukemia 88.9% | RPMI-8226 leukemia 91% | OVCAR-8 ovarian 103% | OVCAR-5 ovarian 104% | OVCAR-4 ovarian 102% | OVCAR-3 ovarian 107% | HS 578T breast 115% | NCI/ADR-RES ovarian 109%

Oc1ccc(Cl)cc1Cc1cc(Cl)ccc1O
inactive: EKVX NSCLC 60.9% | SN12C renal 11.4% | UO-31 renal 22.9% | TK-10 renal 113% | ACHN renal 26.1% | CAKI-1 renal 83.5% | A498 renal 63.6% | CCRF-CEM leukemia 22.7% | MOLT-4 leukemia 41.3% | SR leukemia 81.4% | OVCAR-8 ovarian 20.9% | OVCAR-4 ovarian 38.7% | SK-OV-3 ovarian 84.8% | HS 578T breast 34.2%
active: SK-MEL-2 melanoma 5.31% | RPMI-8226 leukemia -1.2% | OVCAR-3 ovarian 9.92% | NCI/ADR-RES ovarian 4.47%

O=C(CCl)N(c1ccccc1)c1ccccc1
inactive: SK-MEL-2 melanoma 97.7% | EKVX NSCLC 111% | SN12C renal 99.6% | UO-31 renal 86.7% | TK-10 renal 105% | ACHN renal 109% | CAKI-1 renal 105% | A498 renal 105% | CCRF-CEM leukemia 92.7% | MOLT-4 leukemia 102% | SR leukemia 101% | RPMI-8226 leukemia 109% | OVCAR-8 ovarian 96.3% | OVCAR-5 ovarian 117% | OVCAR-4 ovarian 111% | SK-OV-3 ovarian 114% | HS 578T breast 102% | NCI/ADR-RES ovarian 108%

O=C(/C=C/C(Cl)(Cl)Cl)Nc1ccc(Cl)cc1
inactive: SK-MEL-2 melanoma 84.6% | EKVX NSCLC 94.2% | SN12C renal 101% | TK-10 renal 129% | ACHN renal 104% | CAKI-1 renal 101% | A498 renal 101% | CCRF-CEM leukemia 73.2% | MOLT-4 leukemia 84.2% | SR leukemia 40.1% | RPMI-8226 leukemia 75.3% | OVCAR-5 ovarian 93.7% | OVCAR-4 ovarian 115% | SK-OV-3 ovarian 110% | OVCAR-3 ovarian 119% | HS 578T breast 105% | NCI/ADR-RES ovarian 95.5%
active: UO-31 renal -78%

O=C(c1ccccc1)c1ccc(O)c2ncccc12
inactive: SK-MEL-2 melanoma 43% | EKVX NSCLC 51.1% | SN12C renal 31.6% | TK-10 renal 83.1% | ACHN renal 18.5% | A498 renal 53.1% | CCRF-CEM leukemia 29.5% | MOLT-4 leukemia 21.2% | OVCAR-5 ovarian 68% | OVCAR-4 ovarian 15.4% | SK-OV-3 ovarian 49.8% | IGROV1 ovarian 17% | HS 578T breast 52.7%
active: UO-31 renal 7.3% | CAKI-1 renal 8.47% | OVCAR-8 ovarian 8.06% | OVCAR-3 ovarian -36.7% | NCI/ADR-RES ovarian 2.55%

O=C(O)c1cc2c(s1)C(=O)c1sccc1C2=O
inactive: SK-MEL-2 melanoma 15.5% | EKVX NSCLC 101% | TK-10 renal 115% | ACHN renal 80.1% | CAKI-1 renal 107% | A498 renal 103% | CCRF-CEM leukemia 42.5% | MOLT-4 leukemia 72.3% | RPMI-8226 leukemia 74.3% | OVCAR-5 ovarian 78.3% | SK-OV-3 ovarian 115% | IGROV1 ovarian 56.3% | NCI/ADR-RES ovarian 15.1%
active: SN12C renal -46.9% | UO-31 renal -43.1% | SR leukemia -12.3% | OVCAR-4 ovarian -6.65% | OVCAR-3 ovarian -18.6% | HS 578T breast -18.8%
